Measurements as given in PubChem BioAssay AID1159580 (chemical genetic matrix, 2015).
The whole screen tested about 5,500 compounds, of which about 2,000 (36%) were called active. Inconclusive results (about 18%) are left out. No stated cut-off is given here; in the data, active means normalized growth mostly below about 0.91 (no sharp cut-off); inconclusive means no clear call, values can overlap the other calls; inactive means mostly above about 0.92. The list shows a part of the results.

Experiment: chemical genetic growth profiling, strain panel (AID 1159580);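 further: tested at 20 µM; growth read once vehicle control cultures reached saturation at 30 °C; 1 = growth at the plate median or of vehicle wells; lower values mean less growth of the strain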
Conditions: growth OD

Measured: normalized growth

NC[C@@H]1O[C@H](O[C@@H]2[C@@H](CO)OC(O[C@@H]3[C@@H](O)[C@H](N)C[C@H](N)[C@H]3O[C@H]3O[C@H](CO)[C@@H](O)[C@H](O)[C@H]3N)[C@@H]2O)[C@H](N)[C@@H](O)[C@@H]1O (stereo partly drawn)
inactive: S. cerevisiae deletion strains, locus YJR043C, strain POL32, hits give low values 0.936 | S. cerevisiae deletion strains, locus YJR066W, strain TOR1, hits give low values 0.945 | S. cerevisiae deletion strains, locus YKL009W, strain mrt4, hits give low values 0.982 | S. cerevisiae deletion strains, locus YKL068W, hits give low values 0.993 | S. cerevisiae deletion strains, locus YKL085W, strain MDH1 (second series), hits give low values 0.995 | S. cerevisiae deletion strains, locus YKL085W, strain MDH1, hits give low values 0.995 | S. cerevisiae deletion strains, locus YKL160W, strain elf1, hits give low values 0.996 | S. cerevisiae deletion strains, locus YKL190W, strain CNB1, hits give low values 0.988 | S. cerevisiae deletion strains, locus YKR001C, strain vps1, hits give low values 0.988 | S. cerevisiae deletion strains, locus YKR026C, strain gcn3, hits give low values 0.992 | S. cerevisiae deletion strains, locus YKR091W, strain srl3, hits give low values 0.989 | S. cerevisiae deletion strains, locus YLL001W, strain dnm1, hits give low values 0.985 | S. cerevisiae deletion strains, locus YLL026W, hits give low values 0.987 | S. cerevisiae deletion strains, locus YLL041C, strain sdh2, hits give low values 0.993 | S. cerevisiae deletion strains, locus YLR027C, strain aat2, hits give low values 0.987 | S. cerevisiae deletion strains, locus YLR039C, strain RIC1, hits give low values 0.983 | S. cerevisiae deletion strains, locus YLR058C, strain SHM2, hits give low values 0.978 | S. cerevisiae deletion strains, locus YLR102C, strain apc9, hits give low values 0.989 | S. cerevisiae deletion strains, locus YLR113W, strain HOG1, hits give low values 0.952 | S. cerevisiae deletion strains, locus YLR221C, strain rsa3, hits give low values 0.991 | S. cerevisiae deletion strains, locus YLR258W, strain gsy2, hits give low values 0.993 | S. cerevisiae deletion strains, locus YLR262C, strain YPT6 (second series), hits give low values 1.01 | S. cerevisiae deletion strains, locus YLR262C, strain YPT6, hits give low values 0.973 | S. cerevisiae deletion strains, locus YLR268W, strain sec22, hits give low values 0.986 | S. cerevisiae deletion strains, locus YLR320W, strain mms22, hits give low values 0.997 | S. cerevisiae deletion strains, locus YLR330W, strain CHS5, hits give low values 0.998 | S. cerevisiae deletion strains, locus YLR342W, strain FKS1 (second series), hits give low values 1.09 | S. cerevisiae deletion strains, locus YLR342W, strain FKS1, hits give low values 0.992 | S. cerevisiae deletion strains, locus YLR357W, strain rsc2, hits give low values 0.992 | S. cerevisiae deletion strains, locus YLR370C, strain arc18, hits give low values 0.992 | S. cerevisiae deletion strains, locus YLR371W, strain rom2, hits give low values 1 | S. cerevisiae deletion strains, locus YLR384C, strain iki3, hits give low values 0.99 | S. cerevisiae deletion strains, locus YLR418C, strain cdc73, hits give low values 1.01 | S. cerevisiae deletion strains, locus YML016C, strain PPZ1, hits give low values 0.992 | S. cerevisiae deletion strains, locus YML032C, strain rad52, hits give low values 0.98 | S. cerevisiae deletion strains, locus YML120C, strain ndi1, hits give low values 0.988 | S. cerevisiae deletion strains, locus YML124C, strain tub3, hits give low values 0.985 | S. cerevisiae deletion strains, locus YMR058W, strain fet3, hits give low values 0.988 | S. cerevisiae deletion strains, locus YMR078C, strain ctf18, hits give low values 0.989 | S. cerevisiae deletion strains, locus YMR125W, strain sto1, hits give low values 0.998 | S. cerevisiae deletion strains, locus YMR129W, hits give low values 0.998 | S. cerevisiae deletion strains, locus YMR205C, strain PFK2, hits give low values 0.994 | S. cerevisiae deletion strains, locus YMR223W, strain ubp8, hits give low values 1.01 | S. cerevisiae deletion strains, locus YMR231W, strain pep5, hits give low values 1 | S. cerevisiae deletion strains, locus YMR307W, strain GAS1, hits give low values 1.07 | S. cerevisiae deletion strains, locus YNL067W, strain RPL9B, hits give low values 0.97 | S. cerevisiae deletion strains, locus YNL071W, strain lat1, hits give low values 0.987 | S. cerevisiae deletion strains, locus YNL183C, strain NPR1, hits give low values 0.939 | S. cerevisiae deletion strains, locus YNL209W, strain ssb2, hits give low values 0.999 | S. cerevisiae deletion strains, locus YNL233W, strain BNI4, hits give low values 0.995 | S. cerevisiae deletion strains, locus YNL248C, strain rpa49, hits give low values 0.988 | S. cerevisiae deletion strains, locus YNL250W, strain rad50, hits give low values 0.991 | S. cerevisiae deletion strains, locus YNL271C, strain bni1, hits give low values 0.986 | S. cerevisiae deletion strains, locus YNL298W, strain CLA4, hits give low values 0.989 | S. cerevisiae deletion strains, locus YNL307C, strain MCK1, hits give low values 0.983 | S. cerevisiae deletion strains, locus YNL322C, strain KRE1 (second series), hits give low values 0.989 | S. cerevisiae deletion strains, locus YNR049C, strain mso1, hits give low values 0.993 | S. cerevisiae deletion strains, locus YNR052C, strain pop2, hits give low values 0.998 | S. cerevisiae deletion strains, locus YOL006C, strain TOP1, hits give low values 0.932 | S. cerevisiae deletion strains, locus YOL012C, strain htz1 1.06 | S. cerevisiae deletion strains, locus YOL147C, strain pex11, hits give low values 1 | S. cerevisiae deletion strains, locus YOR001W, strain rrp6, hits give low values 0.985 | S. cerevisiae deletion strains, locus YOR061W, strain CKA2, hits give low values 0.973 | S. cerevisiae deletion strains, locus YOR069W, strain VPS5, hits give low values 0.998 | S. cerevisiae deletion strains, locus YOR070C, strain gyp1, hits give low values 0.995 | S. cerevisiae deletion strains, locus YOR080W, strain dia2, hits give low values 0.989 | S. cerevisiae deletion strains, locus YOR083W, strain WHI5, hits give low values 0.993 | S. cerevisiae deletion strains, locus YOR106W, strain vam3, hits give low values 0.995 | S. cerevisiae deletion strains, locus YOR136W, strain idh2, hits give low values 0.98 | S. cerevisiae deletion strains, locus YOR144C, strain elg1, hits give low values 0.999 | S. cerevisiae deletion strains, locus YOR184W, strain ser1, hits give low values 0.972 | S. cerevisiae deletion strains, locus YOR231W, strain MKK1, hits give low values 0.965 | S. cerevisiae deletion strains, locus YOR265W, strain rbl2, hits give low values 0.992 | S. cerevisiae deletion strains, locus YOR270C, strain vph1, hits give low values 0.966 | S. cerevisiae deletion strains, locus YOR290C, strain snf2, hits give low values 0.989 | S. cerevisiae deletion strains, locus YOR316C, strain cot1, hits give low values 0.979 | S. cerevisiae deletion strains, locus YPL051W, strain arl3, hits give low values 0.989 | S. cerevisiae deletion strains, locus YPL078C, strain atp4, hits give low values 0.99 | S. cerevisiae deletion strains, locus YPL106C, strain sse1, hits give low values 0.967 | S. cerevisiae deletion strains, locus YPL240C, strain hsp82, hits give low values 0.997 | S. cerevisiae deletion strains, locus YPL241C, strain CIN2, hits give low values 0.998 | S. cerevisiae deletion strains, locus YPL256C, strain CLN2, hits give low values 0.968 | S. cerevisiae deletion strains, locus YPR119W, strain clb2, hits give low values 0.99 | S. cerevisiae deletion strains, locus YPR141C, strain kar3, hits give low values 0.988 | S. cerevisiae deletion strains, locus YPR163C, strain tif3, hits give low values 0.998 | S. cerevisiae deletion strains, locus YPR167C, strain met16, hits give low values 0.999 | S. cerevisiae deletion strains, strain wtn01, hits give low values 1.02 | S. cerevisiae strains, strain wild type, hits give low values 0.988
